PubChem BioAssay AID686996 (Broad Institute, 2013)
Where “and” joins values, the source holds several entries; their conditions need not be identical. Identical values can stand only once. Among all 350,000 compounds or so, about 1,900 (0.54%) were called active.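 The calls were made as follows: active = mean inhibition across replicates at least about 35%, with every replicate also reaching that limit (limit read from the data); inconclusive = only one of the two criteria met; inactive = neither criterion met.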 Many of the other results were omitted from the sample, so actives are more common in it than they were.

target: Caspase-6 (Homo sapiens) (UniProt P55212); test: inhibition of CASP6 peptide cleavage – biochemical, VEID-R110 fluorescence, single point, set 2, primary screen (AID 686996); details: purified caspase-6, Z-VEID-R110 cleavage fluorescence; at 12.5 µM; stronger effect = higher value;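 also: 0% = median of neutral control wells and 100% = no fluorescence left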
Sequence (P55212 24-179 limits assumed): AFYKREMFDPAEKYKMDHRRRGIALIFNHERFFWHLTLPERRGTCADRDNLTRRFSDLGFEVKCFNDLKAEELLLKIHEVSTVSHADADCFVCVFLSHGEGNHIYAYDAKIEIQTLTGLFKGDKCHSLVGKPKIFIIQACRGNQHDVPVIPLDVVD
Sequence (P55212 194-293 limits assumed): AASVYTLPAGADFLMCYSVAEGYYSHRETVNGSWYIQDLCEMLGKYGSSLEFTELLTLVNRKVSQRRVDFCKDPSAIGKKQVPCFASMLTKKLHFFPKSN

Compound | inhibition
O=C1NC(=O)N(CCc2ccc(F)cc2)C(=O)/C1=C/C=C/c1ccccc1 | -1.88% (inactive)
O=C(Cc1ccccn1)N1CCCCN2[C@@H](CO)[C@@H](c3ccc(C#Cc4ccccc4)cc3)[C@@H]2C1 | -4% (inactive)
CC(C)CN1Cc2cc(N3CCCCC3)ccc2-n2nncc2C1 | -0.486% (inactive)
CCOC(=O)[C@@H]1[C@@H]2NC(=O)N[C@@]1(C)Oc1ccccc12 | 1.71% (inactive) and -2.72% (inactive)
O=C1NC(=O)N(c2ccccc2)C(=O)/C1=C/c1ccc([N+](=O)[O-])s1 | 49.9% (active)
CCOC(=O)[C@]12Cc3ccccc3[C@H]1N(C1CCCCC1)C(=O)c1cc(OC)ccc12 | 1.66% (inactive)
c1cc2c(c(NC3=NCCCS3)c1)CCCC2 | -1.96% (inactive)
O=C1NCN(c2ccccc2)C12CCN(C(c1cccs1)c1nnnn1C1CCCCC1)CC2 (stereo not given) | 0.584% (inactive)
Cc1cc(/C=C2/C(=O)NC(=O)N(Cc3ccco3)C2=O)c(C)n1-c1ccc(C(=O)O)cc1 | 50.7% (active)
O=C1NC(=O)N(Cc2ccco2)C(=O)/C1=C\c1cccn1CCOc1ccccc1 | 61.1% (active)
COC(=O)C1=C(c2ccccc2)C[C@@H]2CC[C@H]1N2C(=O)NCc1ccco1 | 2.09% (inactive)
COc1ccc(CN2C(=O)NC(=O)/C(=C\c3ccc(OC)c(OC)c3OC)C2=O)cc1 | 4.46% (inactive)
O=C(O)COc1ccccc1/C=C1\C(=O)NC(=O)N(CCC2=CCCCC2)C1=O | 9.11% (inactive)
COC(=O)C1=C(c2ccc(C(C)=O)cc2)C[C@@H]2CC[C@H]1N2C(=O)NCCNC(C)=O | 35.3% (active)
COC(=O)C1=C(c2ccc3ccccc3c2)C[C@@H]2CC[C@H]1N2C(=O)NCCO | -0.313% (inactive)
COC(=O)[C@@H]1[C@@H](CO)[C@@H]2Cn3c(ccc(-c4cccc(C(=O)N(C)C)c4)c3=O)[C@H]1N2C(=O)NC(C)C | 0.335% (inactive)
COc1cc(OC)cc(C(=O)NCCN2CCC3(CC2)C(=O)NCN3c2ccccc2)c1 | -14.3% (inactive)
Cc1ccc(-n2c(C)cc(/C=C3\C(=O)NC(=O)N(C)C3=O)c2C)cc1C | 12.1% (inactive)
COC1C(O)C(C)OC(OC2CCC3(C=O)C(CCC4C3CCC3(C)C(C5=CC(=O)OC5)CCC43O)C2)C1O (stereo not given) | 0.09% (inactive)
COC(=O)[C@H]1[C@H](CO)[C@H]2Cn3c(cccc3=O)[C@H]2N1CC1CC1 | 1.75% (inactive)
O=C(Cc1ccccn1)N1CCCCN2[C@H](C1)[C@H](c1ccc(-c3ccccc3F)cc1)[C@@H]2CO | 1.27% (inactive)
COc1cccc(N2C(=O)NC(=O)/C(=C\c3ccc([N+](=O)[O-])s3)C2=O)c1 | 46% (active)
Cc1ccccc1N1C(=O)NC(=O)/C(=C\c2cc(C)n(C)c2C)C1=O | 3.93% (inactive)
Brc1ccc2c(c1)CNCc1cnnn1-2 | -1.24% (inactive)
Cc1c(C(=O)O)cccc1-n1c(C)cc(/C=C2\C(=O)NC(=O)N(c3ccc4c(c3)OCO4)C2=O)c1C | 26.5% (inactive)
CCOC(=O)c1cccc(C2=C(CNC(=O)c3ccncc3)[C@H]3CC[C@@H](C2)N3Cc2ccccc2)c1 | 0.927% (inactive)
O=C1NC(=O)N(Cc2ccco2)C(=O)/C1=C\c1ccc(-c2ccc(F)cc2)o1 | 73.9% (active)
COC(=O)[C@H]1[C@H](CO)[C@H]2Cn3c(ccc(C4=CCCC4)c3=O)[C@@H]1N2C(=O)CC1CC1 | 2.1% (inactive)
COc1cccc(N2C(=O)NC(=O)/C(=C\c3cn(C)c4ccccc34)C2=O)c1 | 4.46% (inactive)
COc1ccc(N2C(=O)/C(=C/c3ccco3)C(=O)NC2=S)cc1 | -1.07% (inactive)
